# CYP2C9 inh: human CYP2C9 inhibition; P11712; inhibition, % at 5 µM; hit rate 20% among 96,000; CYP2C9 Supersomes, luciferin-H conversion, luminescence;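 active = blocking of liver enzyme CYP2C9 beyond about 50% at 5 µM, limit read from the data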
# Target sequence (P11712 whole entry, looked up): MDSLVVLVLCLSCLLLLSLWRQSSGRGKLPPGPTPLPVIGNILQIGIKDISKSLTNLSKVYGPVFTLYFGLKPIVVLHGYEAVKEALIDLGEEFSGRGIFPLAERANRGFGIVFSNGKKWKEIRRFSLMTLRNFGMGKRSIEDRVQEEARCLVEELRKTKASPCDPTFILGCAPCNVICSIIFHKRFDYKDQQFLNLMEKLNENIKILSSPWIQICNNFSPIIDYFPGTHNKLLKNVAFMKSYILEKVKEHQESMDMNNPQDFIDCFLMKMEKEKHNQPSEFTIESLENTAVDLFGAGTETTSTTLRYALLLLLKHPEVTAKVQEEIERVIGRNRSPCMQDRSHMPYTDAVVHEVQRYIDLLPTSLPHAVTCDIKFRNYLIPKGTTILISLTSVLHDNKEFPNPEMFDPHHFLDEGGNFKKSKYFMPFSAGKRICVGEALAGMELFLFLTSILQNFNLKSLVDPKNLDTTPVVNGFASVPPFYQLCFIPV
# CYP2C9 act: increases human cytochrome P450 2C9 activity. recombinant CYP2C9, luciferin-H conversion, luminescence; hits give high values; factor 1 = untreated enzyme, 0 = blocked. hit rate 1.4% among 96,000. P11712. activation factor at 5 µM;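 active = activation factor of 2 or more for CYP2C9 at a 5 µM dose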;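 note: 0 = sulfaphenazole-blocked wells and 1 = vehicle-only wells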
# sEH activator: soluble epoxide hydrolase (human) activation | purified human sEH enzymatic activity, activator screen | P34913 | activation, % at 2 µM | hit rate 0.04% among 91,000; in the data active = activation above about 37%
# sEH inh: soluble epoxide hydrolase (human) inhibition; P34913; recombinant human sEH enzymatic activity assay; inhibition, % at 2 µM; hit rate 0.34% among 91,000; in the data active = inhibition above about 80%
# CYP2C19 inh: blocks human cytochrome P450 2C19; P33261; CYP2C19 Supersomes, luciferin-H EGE luminescence, 30 min; inhibition, % at 5 µM; hit rate 21% among 96,000; AID 778;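 active = CYP2C19 inhibition above a set limit at 5 µM in the primary screen, cut at about 50% in these data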;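 note: plate controls were negative control wells for no effect and 2.5 mM tranylcypromine positive control for full effect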
# CYP2C19 act: cytochrome P450 2C19 (human) activation; recombinant CYP2C19, luciferin-H EGE luminescence; hits give high values; 0 = fully inhibited enzyme, 1 = untreated enzyme; activation factor at 5 µM; AID 1025; P33261; 96,000 tested, under 10 active;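 active = activation factor of at least 2 at 5 µM in the primary screen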;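 note: 0 = wells with 2.5 mM tranylcypromine and 1 = vehicle-only wells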
# Active calls of the source: *; nt = not tested or not shown. The list is not random: actives were taken first. Their share in the collection is about 27%.
SMILES,CYP2C9 inh,CYP2C9 act,sEH activator,sEH inh,CYP2C19 inh,CYP2C19 act
Cc1cc(C)n(-c2ccc(C(=O)Nc3ccc(S(=O)(=O)NCc4ccco4)cc3)cc2)n1,66*,0.3,14,-12,24,0.8
O=c1cc(-c2ccccc2)nc(SCc2ccc(Cl)cc2)[nH]1,25,0.8,9,-11,54*,0.5
CC1CCCCN1S(=O)(=O)c1ccc(NC(=O)CSc2nnnn2C)cc1 (stereo unspecified),28,0.7,nt,nt,4,1
C=C(C)COc1ccc(-c2nc(N)nc(C)c2Oc2ccccc2OC)c(O)c1,24,0.8,-5,5,17,0.8
Cc1cccc(NC(=O)COc2ccc3oc4c(c3c2)CCCC4)n1,85*,0.1,-6,5,51*,0.5
CC1(C)CC(=O)C2=C(C1)N(c1ccc(F)cc1)C(=O)CC2c1ccccc1 (stereo unspecified),28,0.7,15,-20,76*,0.2
Nc1ncnc2nc(SCc3ccccc3)[nH]c12,42,0.6,19,-17,70*,0.3
CCn1c(/C=C/c2ccccc2)nc2ccccc21,-163,2.6*,11,-9,44,0.6
NC(=O)SCC(=O)Nc1ccc(Cl)cc1,51*,0.5,-5,5,36,0.6
Cc1nnc(NC(=O)Cn2cnc3c2c(=O)n(C)c(=O)n3C)s1,nt,nt,5,-5,nt,nt
O=C(Nc1cccc2c1CCCC2)C1CCCN(S(=O)(=O)c2cccc3nonc23)C1 (stereo unspecified),16,0.8,-8,10,8,0.9
CCc1cc(-c2n[nH]c(C)c2Oc2ccc(C(C)C)cc2)c(O)cc1O,83*,0.2,-4,4,67*,0.3
CS(=O)(=O)N1CCCC(C(=O)NC2CCCCCCC2)C1 (stereo unspecified),9,0.9,nt,nt,14,0.9
COc1cc(C(=O)NCCc2cn3ccc(C)cc3n2)cc(OC)c1OC,0,1,-8,7,20,0.8
CN(Cc1nc2ccccc2n1C)S(=O)(=O)c1ccc(Cl)cc1,-41,1.4,-12,16,21,0.8
Cn1c(C(=O)N2CCN(C(=O)c3ccco3)CC2)cc2c(=O)n(C)c3ccccc3c21,18,0.8,nt,nt,53*,0.5
C=CCNS(=O)(=O)c1ccc2nsnc2c1,14,0.9,nt,nt,23,0.8
Nc1ccc(C(=O)N/N=C\c2cc(N=Nc3cccc4ccccc34)ccc2O)cc1,14,0.9,-3,6,12,0.9
Cc1cc(NC(=O)Cn2cc(C(F)(F)F)cc(Cl)c2=O)no1,nt,nt,-4,5,nt,nt
Cc1cc(NC(=O)c2ccccc2NS(=O)(=O)c2c(C)c(C)cc(C)c2C)no1,66*,0.3,nt,nt,11,0.9
CC(CCc1ccccc1)NC(=O)c1ccccc1 (stereo unspecified),91*,0.1,-9,10,66*,0.3
Cc1ccccc1CN(c1ccc(C(=O)Nc2ccccc2C(=O)N2CCCC2)cc1)S(C)(=O)=O,91*,0.1,5,-6,99*,0
COC(=O)[C@@H](NC(=O)N1CCN(c2cccc(C(F)(F)F)c2)CC1)C(C)C,-58,1.6,13,-15,53*,0.5
COC(=O)CSc1nc2ccc(C)cc2[nH]1,-3,1,-7,8,4,1
C/C(=N\O)C(=O)NCCCNCCCN(C)C,-31,1.3,9,-11,-22,1.2
SMILES,CYP2C9 inh,CYP2C9 act,sEH activator,sEH inh,CYP2C19 inh,CYP2C19 act
CN(/N=C/c1ccncc1)c1cnn(-c2ccc(F)c(Cl)c2)c(=O)c1Cl,93*,0.1,5,-7,91*,0.1
CC(=O)Nc1ccc(NS(=O)(=O)c2cn(C)c(=O)n(C)c2=O)cc1,-15,1.2,1,-2,-17,1.2
COC(=O)c1cc(NC2c3ccccc3C(=O)N2CCN2CCOCC2)cc(C(=O)OC)c1 (stereo unspecified),36,0.6,nt,nt,98*,0
CCOc1ccc2nc(SCC(=O)c3cccs3)sc2c1,32,0.7,-1,5,55*,0.4
CCCCn1c(=O)c(-c2ccccc2)c(O)c2ccccc21,-7,1.1,10,-10,11,0.9
CCOC(=O)CSc1nc2sc3c(c2c(=O)[nH]1)CC(C)(CC)OC3 (stereo unspecified),12,0.9,3,-5,16,0.8
CC1(C)CC(=O)C2=C(C1)OC(N)=C(C#N)C2c1ccccc1 (stereo unspecified),36,0.6,6,-6,73*,0.3
COCCNC(=O)C(C)Oc1ccc(Cl)cc1Cl (stereo unspecified),46,0.5,-8,12,94*,0.1
CCCc1cc(=O)[nH]c(SCC(=O)N2CCN(c3ccc(F)cc3)CC2)n1,-8,1.1,6,-4,-4,1
COc1cc(CCC(=O)OCC(=O)Nc2nc(C)c(Cl)cc2Cl)cc(OC)c1OC,-13,1.1,-18,17,20,0.8
CN1CCN(CCCNC(=O)Nc2cccc3ccccc23)CC1,-9,1.1,-20,19,-12,1.1
Cc1cc(=S)n(-c2ccccc2)n1C,-4,1,3,-3,4,1
CCCCOc1ccc(CSc2ncn[nH]2)cc1,73*,0.3,-5,2,93*,0.1
O=C(Cn1cnc2ccccc2c1=O)OCCCCN1C(=O)c2ccccc2C1=O,35,0.7,nt,nt,16,0.8
CCN(CCNC(=O)Cn1c(=O)sc2ccccc21)c1ccccc1,6,0.9,-10,14,68*,0.3
O=C(C1CCCN1S(=O)(=O)c1cccc2cccnc12)N1CCN(c2ccccc2)CC1 (stereo unspecified),61*,0.4,-4,1,16,0.8
COc1cc(C)c(Cl)cc1S(=O)(=O)n1cnc(C)c1,-105,2*,1,-4,97*,0
O=C(NCc1ccccn1)Nc1cccc(Cl)c1,6,0.9,nt,nt,42,0.6
CCCOC(=O)Nc1cc(OC)c(Cl)cc1OC,47,0.5,-11,9,89*,0.1
CCn1cc(C(=O)N2CCc3ccccc32)c(=O)c2cc(S(=O)(=O)N3CCOCC3)ccc21,16,0.8,-5,7,8,0.9
Cc1nn(C)c(C)c1S(=O)(=O)N(CC(=O)NC1CCCCCC1)c1ccc(C(C)C)cc1,6,0.9,7,-10,10,0.9
COc1ccc(-c2cc(NCCc3ccncc3)n3ncnc3n2)cc1,70*,0.3,nt,nt,49,0.5
O=c1ccc(/C=C/c2ccccc2)nn1Cc1ccc(Cl)cc1Cl,42,0.6,-6,6,27,0.7
C(=C/c1ccnc2nc(SC/C=C/c3ccccc3)nn12)/c1ccccc1,79*,0.2,4,-2,28,0.7

# From PubChem BioAssay
